The list is not random: actives were taken first. Their share in the collection is about 1.3%.
RXFP1 agonist = RXFP1 (human) receptor agonism. Q9HBX9. HEK293T-RXFP1 cAMP TR-FRET, 30 min; response scale: percent of porcine relaxin response, buffer zero. Potency, µM (top dose mostly 57.5 µM), inactives show at the top dose activation, usual class: activators. hit rate 0.3% among 370,000; active = well fitted activation curve with a large enough effect; inconclusive = small, poorly fitted or top-dose-only effect; also: potency is read from the fitted curve at half-maximal effect; % is scaled to controls: 0 for no effect and ±100 for the full control effect; nearly all actives have a fitted effect of over 60% in size
Target sequence (Q9HBX9 whole entry, looked up): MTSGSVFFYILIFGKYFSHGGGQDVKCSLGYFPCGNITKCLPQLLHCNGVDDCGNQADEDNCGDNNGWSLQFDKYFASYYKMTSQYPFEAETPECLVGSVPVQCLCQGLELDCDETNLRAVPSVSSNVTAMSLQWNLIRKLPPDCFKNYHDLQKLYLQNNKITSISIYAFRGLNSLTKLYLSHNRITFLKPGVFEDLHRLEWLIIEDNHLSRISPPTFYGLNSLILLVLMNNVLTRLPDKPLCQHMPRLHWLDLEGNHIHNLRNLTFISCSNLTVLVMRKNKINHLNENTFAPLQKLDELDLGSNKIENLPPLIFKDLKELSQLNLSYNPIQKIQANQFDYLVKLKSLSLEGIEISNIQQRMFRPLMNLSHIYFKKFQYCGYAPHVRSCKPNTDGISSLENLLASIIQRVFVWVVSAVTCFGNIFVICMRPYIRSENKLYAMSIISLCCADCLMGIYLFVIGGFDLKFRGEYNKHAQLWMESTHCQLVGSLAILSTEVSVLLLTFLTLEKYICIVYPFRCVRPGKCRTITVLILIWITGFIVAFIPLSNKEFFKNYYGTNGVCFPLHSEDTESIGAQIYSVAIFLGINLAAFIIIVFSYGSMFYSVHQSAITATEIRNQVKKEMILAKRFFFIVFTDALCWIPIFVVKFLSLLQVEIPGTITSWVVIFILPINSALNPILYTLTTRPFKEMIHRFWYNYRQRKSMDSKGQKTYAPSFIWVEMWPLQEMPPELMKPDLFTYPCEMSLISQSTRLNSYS
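Agonist response is measured as cAMP accumulation in an RXFP1-transfected HEK293T line under PDE4 inhibition. Values are scaled between buffer-only and 29 nM porcine relaxin, and EC50s come from standard Hill equation fits.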
TSHR antag = blocks TSH signaling through the human TSH receptor; P16473; TSHR-expressing cells, TSH-stimulated cAMP HTRF, 2 h; active compounds read low; activity change, negative = inhibition, % at 11.5 µM; hit rate 0.2% among 330,000; AID 504810;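 active = activity change below a set negative limit, meaning inhibition stronger than a set level, cut at about -70% in these data; inconclusive = activity change between two set negative limits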; also: % is scaled to controls: 0 for no effect and ±100 for the full control effect
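Read-out is FRET at 665 nm (cryptate excitation 337 nm) from a cryptate-tagged anti-cAMP antibody, competed by cell cAMP against cAMP-d2. Compounds are tested on freshly harvested TSHR cells challenged with 4nM TSH (EC80) for 2 hours at 37 deg C.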
pAkt inh = inhibitors of Akt phosphorylation. Neuro2A IGF-stimulated pAkt S473 HTRF, 20 min; active compounds read low. hit rate 0.32% among 360,000. activity change, % for hits at 50 µM. AID 651550; in the data active = activity change below about -80%; inconclusive = mostly about -51% to -80%; also: % is scaled to controls: 0 for no effect and ±100 for the full control effect
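Neuro2A cells (4,500/well, DMEM with 0.5% FBS) were treated with compound at a single 50 µM final concentration, stimulated with 6 nM IGF for 20 min at 37 °C, and lysed. Phospho-Akt Ser473 was read by HTRF as 665/615 ratio ×10^4.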
RXFP1 antagonist = antagonists of human relaxin receptor RXFP1; HEK293-RXFP1, relaxin-stimulated cAMP HTRF, 30 min; active compounds read low; hit rate 0.59% among 350,000; activity change, negative = inhibition, % at 57.5 µM;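 active = activity change of -60% or lower, but not beyond a set lower limit; inconclusive = change between -60% and -40%, or beyond the set limit; inactive = change above -40%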; also: % is scaled to controls: 0 for no effect and ±100 for the full control effect
gsp ag = activates gsp, the McCune-Albright syndrome mutation; gsp mutant cells, cAMP HTRF, 30 min; Potency, µM (series often up to 76.9 µM), for the others: at the top dose activation (cAMP increase), most hits filed as activators; hit rate 0.13% among 340,000; active = well fitted activation curve with a large enough effect; inconclusive = small, poorly fitted or top-dose-only effect, or another doubt; inactive = no such curve, though single readings can be large or run the other way; cell line not stated here;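 also: phosphodiesterase inhibitor Ro 20-1724 added with compounds to block cAMP breakdown; potency is read from the fitted curve at half-maximal effect; nearly all actives have a fitted effect of over 60% in size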
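Cells in DMEM/10% FBS with G418 were pretreated with compounds in DMSO plus […] (300 uM stock) for 30 min at 37C. cAMP was measured by HTRF (cAMP-d2 plus anti-cAMP antibody-K) after 30 min at room temperature.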
gsp antag = gsp mutant antagonism. gsp-mutant cells, cAMP HTRF, 30 min. Potency, µM (highest dose often 76.9 µM), for the others: top-dose activity change, negative = inhibition, actives largely listed as inhibitors. hit rate 0.4% among 340,000. AID 624288; calls by dose curve; cell line not stated here;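 also: intracellular cAMP measured with PDE inhibitor Ro 20-1724 present during compound exposure; potency is read from the fitted curve at half-maximal effect; % is scaled to controls: 0 for no effect and ±100 for the full control effect; nearly all actives have a fitted effect of over 65% in size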
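Cells, 2000/well, grown 16–24 h in DMEM 10% FBS with 0.5 mg/ml G418, then compounds plus […] (300 uM addition stock), 30 min at 37C. cAMP read by HTRF (cAMP-d2 and anti-cAMP antibody-K in lysis buffer) after 30 min RT.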
Active calls of the source: *; i = inactive; ? = inconclusive; / = not tested or not shown; [ ] = dose if it differs, or a comment.

SMILES	RXFP1 agonist	TSHR antag	pAkt inh	RXFP1 antagonist	gsp ag	gsp antag
O=C(NCc1ccc(Cl)cc1)C1CCN(S(=O)(=O)c2ccc(N3CCCC3=O)cc2)CC1	3.6%	-20.5	i	-65.7*	11.5%	-10.9%
CCOC(=O)C1(Cc2ccccc2C(F)(F)F)CCN(C2CCN(C(C)=O)CC2)CC1	0.8%	-3.9	i	-63.4*	6.3%[15.4 µM]	-1.3%
COc1ccc(NC(=O)Cn2nnc(C(=O)NCc3cccs3)c2N)c(OC)c1	-0.7%	-131.5*	i	6.3	?	8.7%
O=C(c1ccc(Cn2cc(Cl)cn2)o1)N1CCN(Cc2ccc3c(c2)OCO3)CC1	-1.3%	-1.4	-110.6%*	8.2	19.0%	1.1%
COc1ccc(OC)c(/C(O)=C/C(=O)C(=O)Nc2cc(C)ccc2OC)c1	0.1%	0.2	i	-7.7	0.0%	2.7%
COc1ccc(CNC(=O)C(C#N)c2nc3ccccc3nc2N2CCCC2)cc1 (stereo unspecified)	8.6%	4.4	-83.6%*	-3.8	0.0%	-4.9%
CC(C)(C)c1ccc(C(=O)NCc2nnc(SCC(=O)NCC3CCCO3)o2)cc1 (stereo unspecified)	-2.8%	-3.2	i	-10.1	-29.0%	9.2%
CCCCCN(C(=O)COC(=O)COc1c(C)cc(C)cc1C)c1c(N)n(CCCC)c(=O)[nH]c1=O	0.2%	-22.2	i	-68.9*	-2.4%[15.4 µM]	-8.0%
CC1(c2nnnn2Cc2ccccc2)CCC(=O)N1Cc1ccc(F)cc1 (stereo unspecified)	/	/	i	/	/	/
CCOc1ccc(-n2ccnc(SCC(=O)NCc3cccc(OC)c3)c2=O)cc1	4.5%	-3.1	i	-16.5	10µM*	3.1%
CCC(NC(=O)Nc1nccs1)(C(F)(F)F)C(F)(F)F	-0.1%	12.8	i	-3.4	12.1%	8.8%
O=C(CN1C(=O)c2ccccc2C1=O)NCC1CCCO1 (stereo unspecified)	14.6%	4.8	i	3.3	?	13.2%
CCOC(=O)C1(Cc2ccccc2C(F)(F)F)CCN(C2CCC2)CC1	0.0%	2.5	i	-3.0	4.4%[15.4 µM]	/
Cc1ccc(S(=O)(=O)N2[C@@H](c3ccccc3F)C(C(=O)O)=CC[C@H]2c2ccc(Cl)c(Cl)c2)cc1	-0.9%	-92.2*	i	/	-16.8%	-11.8%
CC1(C(=O)OCc2cc(=O)n3cc(Br)ccc3n2)CC1(Cl)Cl (stereo unspecified)	?	-11.4	i	19.0	?	-6.0%
COc1cc(CNCc2cccc3ccccc23)cc(OC)c1	3.9%	-7.4	i	1.0	-13.3%	50.1µM*
Cc1ccc(-n2nc3c(=O)n(CC(=O)NCCC4=CCCCC4)nc(C)c3c2C)cc1	8.2%	15.6	/	-102.5*	0.3%	-8.7%
COCc1cc(CN(C)C(=O)C2CCC(=O)N(Cc3cccc(OC)c3)C2)[nH]n1 (stereo unspecified)	-1.2%	1.5	i	-78.0*	6.4%	9.9%
CN(C(=O)CSc1ncnc2ccccc12)C1CCS(=O)(=O)C1 (stereo unspecified)	8.4%	19.3	i	5.1	12.6µM*	8.4%
CCOc1cc(CNc2ccc(N(C)C)cc2)cc(Br)c1OCC(=O)NC(C)(C)C	0.1%	-76.3*	i	-109.5*	-41.1%	?
O=C(O)c1cccc(-c2noc(-c3ccccc3F)n2)c1	/	/	/	-27.2	/	/
Cc1ccc(CNC(=O)c2ccc(Cn3nc(C)cc3C)o2)cc1	4.5%	-8.9	/	-117.2*	10.6%	-6.4%
O=c1nccc(NCc2ccco2)[nH]1	2.3%	17.8	-108.2%*	1.3	0.6%	-1.4%
Cc1ccc(C)c(NC(=O)N2CCC(N3CCN(Cc4ccc(F)cc4)C(=O)C3=O)CC2)c1	-1.3%	/	/	7.4	/	/
Cc1c(CN(C)C(=O)c2cc(-c3ccccc3)nc3ccc(Br)cc23)cnn1C	15.8µM*	/	/	/	/	/
Cc1cccc(N2C(=O)N(CC(=O)C(C)(C)C)c3ccccc3S2(=O)=O)c1C	-0.7%	/	/	/	/	/
CCOc1ncc(F)c(=O)[nH]1	/	/	/	5.6	/	/
Cc1nc2scc(C)n2c(=O)c1S(=O)(=O)N1CCN(c2ccccn2)CC1	25.1µM*	14.8	i	18.2	43.3%[15.4 µM]	18.2%

Compound activity: PubChem, National Center for Advancing Translational Sciences (NCATS)
